From PubChem
BAZ2B inh: inhibitors of human BAZ2B bromodomain. Q9UIF8. AlphaScreen BAZ2B-H3K14Ac peptide displacement. Potency, µM (highest dose often 114 µM), for inactives: at the highest dose activity change, negative = inhibition, actives largely listed as inhibitors. hit rate 4.4% among 360,000. AID 504333; also: potency is read from the fitted curve at half-maximal effect; % is scaled to controls: 0 for no effect and ±100 for the full control effect; nearly all actives have a fitted effect of over 60% in size
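Protein-peptide AlphaScreen: BAZ2B 50 nM, b-H3K14Ac 50 nM, 1x PBS pH 7.4 + 0.01% Tween-20. Preincubation 30 min RT; cpd 30 min RT (top 110 uM); beads 20 min RT, light-protected.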
HP1b binding inh: HP1-beta chromodomain-methylated histone interaction inhibition; AID 540317; hit rate 0.56% among 390,000; AlphaScreen HP1-beta / biotin-H3K9me3 peptide binding; Potency, µM (highest dose often 114 µM), inactives show top-dose activity change, negative = inhibition, most hits filed as inhibitors; P83916; also: potency is read from the fitted curve at half-maximal effect; nearly all actives have a fitted effect of over 70% in size
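HP1-beta protein (50 nM final) preincubated 30 min at room temperature with biotinylated H3(1-18)K9me3 peptide (50 nM) in PBS pH 7.4, 0.01% Tween-20, then compound added for 30 min. AlphaScreen streptavidin donor/nickel chelate acceptor beads (10 ug/mL final), 30 min dark, luminescence read.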
TDP1 block: TDP1 (human) enzyme inhibition; Q9NUW8; recombinant TDP1, AlphaScreen DNA substrate cleavage; Potency, µM (top dose mostly 130 µM), inactives show at the highest dose activity change, negative = inhibition, most hits filed as inhibitors; hit rate 0.28% among 350,000; AID 485290; also: potency is read from the fitted curve at half-maximal effect; % is scaled to controls: 0 for no effect and ±100 for the full control effect; nearly all actives have a fitted effect of over 40% in size
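AlphaScreen read-out: signal falls as enzyme removes the 3' tyrosine-FITC from a 5'-biotinylated DNA oligo (15 nM, 5 min, RT). Enzyme was E. coli-made recombinant Tdp1 at 1 nM, exposed to compound for 15 min beforehand; beads 10 ug/ml, 10 min.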
JMJD2A Tudor inh: inhibitors of human JMJD2A Tudor domain | Potency, µM (top dose mostly 114 µM), without a hit: top-dose activity change, negative = inhibition, hits mostly inhibitors | O75164 | AID 504339 | AlphaScreen JMJD2A-Tudor / H3K4me3 peptide binding | hit rate 4.4% among 390,000; also: potency is read from the fitted curve at half-maximal effect; % is scaled to controls: 0 for no effect and ±100 for the full control effect; nearly all actives have a fitted effect of over 50% in size
Six1-Eya2 inh: blocks human Six1 binding to Eya2; Q15475+O00167; hit rate 0.56% among 360,000; AlphaScreen GST-Six1/His-Eya2 binding, biochemical; stronger effect = lower value; activity change, % (test concentration not listed); in the data active = activity change below about -65%; inconclusive = mostly about -30% to -63%; also: % is scaled to controls: 0 for no effect and ±100 for the full control effect
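GST-Six1 + His-Eya2 (5X stock: 250/500 nM); Tris pH 8.0, 300 mM NaCl, 0.05% BSA, 0.02% Tween 20; GSH donor/Ni acceptor beads; 1 h 37 °C dark; AlphaScreen readout.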
CtBP-E1A inh: CtBP/E1A binding inhibition. AlphaScreen GST-E1A/His-CtBP binding, 1536-well; stronger effect = lower value. activity change, % (concentration not given with the values). hit rate 0.49% among 340,000. AID 651724; in the data active = activity change below about -65%; inconclusive = mostly about -30% to -63%; also: % is scaled to controls: 0 for no effect and ±100 for the full control effect
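AlphaScreen with 125 nM GST-E1A and 125 nM His-CtBP (5X stocks) in Tris pH 8.0, 300 mM NaCl, BSA, Tween 20, TCEP. Compounds preincubated 2 h at 37 deg C, then glutathione donor/nickel acceptor beads added for 1 h at 37 deg C in dark.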
* = called active by the depositor; [ ] = dose if it differs, or a comment. Shown are actives, neighbours in structure and some others; about 5.3% of the full set was active somewhere. Unless noted, calls follow the shape of the dose curve; as a rule, active = well fitted inhibition curve with a large enough effect; inconclusive = small, poorly fitted or top-dose-only effect; inactive = no such curve, though single readings can be large or run the other way.

Screening O=C(N/N=C/c1ccsc1)c1ccccn1 returned BAZ2B inh 56µM*, HP1b binding inh 45%, TDP1 block 10%, JMJD2A Tudor inh -10%, Six1-Eya2 inh -18 and CtBP-E1A inh -11.
CCC(=O)OCCNc1cc(Sc2nc3ccccc3[nH]2)c2nonc2c1[N+](=O)[O-] was read as BAZ2B inh -34%, HP1b binding inh inconclusive, TDP1 block -6%, JMJD2A Tudor inh 79µM*, Six1-Eya2 inh -25 and CtBP-E1A inh -2.
`CC(=O)NC(c1ccccc1)c1nc(-c2ccc(F)c(Cl)c2)cs1` (stereo not drawn) gave Six1-Eya2 inh 4 and CtBP-E1A inh 0.
COc1ccc2nc(N3CCN(C(=O)C4CC4)CC3)sc2c1 was read as BAZ2B inh -1%, HP1b binding inh 37%, TDP1 block 8% and JMJD2A Tudor inh -6%.
For COc1ccc(-c2cc(=Nc3c(C)n(C)n(-c4ccccc4)c3=O)c3ccccc3o2)cc1 the results were BAZ2B inh -31%, HP1b binding inh -11%, TDP1 block -5%, JMJD2A Tudor inh inconclusive, Six1-Eya2 inh 3 and CtBP-E1A inh -9.
COc1ccc(/C=C/C(=O)NC(=S)Nc2ccc(C(=O)O)cc2)cc1 was read as BAZ2B inh inconclusive, HP1b binding inh -18%, TDP1 block 89µM*, JMJD2A Tudor inh -28%, Six1-Eya2 inh -4 and CtBP-E1A inh -1.
For O=C1C(Cl)=C(Nc2ccccc2)C(=O)c2ccccc21 the results were BAZ2B inh inconclusive, HP1b binding inh -2%, TDP1 block 1%, JMJD2A Tudor inh -18%, Six1-Eya2 inh -3 and CtBP-E1A inh -9.
For CC(=O)Nc1sc2c(c1C(N)=O)CCCC2 the results were BAZ2B inh -6%, HP1b binding inh 48%, TDP1 block -1%, JMJD2A Tudor inh -5%[57.1 µM], Six1-Eya2 inh -2 and CtBP-E1A inh 1.
O=C(Nc1cccc(C(F)(F)F)c1)c1cc(S(=O)(=O)N2CCCC2)c[nH]1 was read as BAZ2B inh -3%, HP1b binding inh 2%, TDP1 block 5% and JMJD2A Tudor inh -20%.
Screening CN(C(=O)c1ccccn1)c1nnc(-c2cnccn2)s1 returned BAZ2B inh 79µM*, HP1b binding inh 3%, TDP1 block -3%, JMJD2A Tudor inh -4%, Six1-Eya2 inh 0 and CtBP-E1A inh -7.
Screening Cc1cccc(N=C2NC(=O)/C(=C/C=C/c3ccco3)S2)c1C returned BAZ2B inh 22µM*, HP1b binding inh 45µM*, TDP1 block -2%, JMJD2A Tudor inh 40µM*, Six1-Eya2 inh inconclusive and CtBP-E1A inh -20.
O=C(COc1ccccc1F)OCc1cc(=O)n2nc(-c3cccs3)sc2n1 was read as BAZ2B inh -24%, HP1b binding inh 0%, TDP1 block -3% and JMJD2A Tudor inh -27%.
For CSc1sc2ccccc2[n+]1CCCS(=O)(=O)[O-] the results were BAZ2B inh -38%, HP1b binding inh 6%, TDP1 block 0%, JMJD2A Tudor inh 89µM*, Six1-Eya2 inh 2 and CtBP-E1A inh -3.
Screening COCCCNCCCCOc1c(Cl)cc(C)cc1Br returned BAZ2B inh 22µM*, HP1b binding inh inconclusive, JMJD2A Tudor inh 2.5µM*, Six1-Eya2 inh 1 and CtBP-E1A inh 3.
Screening COc1ccc(S(=O)(=O)NCCSCc2ccco2)cc1OC returned BAZ2B inh 56µM*, HP1b binding inh 8%, JMJD2A Tudor inh -34%, Six1-Eya2 inh -6 and CtBP-E1A inh 9.
`O=C(/C=C/c1ccccc1)OCC(=O)c1c[nH]c2ccccc12` gave HP1b binding inh 27%, TDP1 block -1%, JMJD2A Tudor inh -6%, Six1-Eya2 inh -7 and CtBP-E1A inh -19.
Screening Cc1cccc(N2CCN(C(=O)c3c(C)oc4ncnc(N5CCCCC5)c34)CC2)c1C returned BAZ2B inh -21%[57.1 µM], HP1b binding inh 5%, TDP1 block 5% and JMJD2A Tudor inh -27%.
For COc1ccc2nc(NC(=O)C3CCCN(S(=O)(=O)c4cccs4)C3)sc2c1 (stereo not drawn) the results were BAZ2B inh -3%, HP1b binding inh -27%, TDP1 block 9%, JMJD2A Tudor inh -20%, Six1-Eya2 inh -27 and CtBP-E1A inh -11.
`CC(C)CC(O)C(=O)Nc1cc(C(F)(F)F)ccc1Cl` (stereo not drawn) gave TDP1 block -4% and JMJD2A Tudor inh -1%.
CC(C)C1Cc2c(sc3ncnc(NN)c23)CO1 (stereo not drawn) was read as BAZ2B inh 28µM*, HP1b binding inh 22%, JMJD2A Tudor inh 25µM*, Six1-Eya2 inh -28 and CtBP-E1A inh -22.
Screening CCCN(CCC)CCCNC(=O)Cn1cnc2onc(-c3ccc(F)cc3)c2c1=O returned BAZ2B inh 11%[57.1 µM], HP1b binding inh 33%, TDP1 block 4% and JMJD2A Tudor inh -1%.
For CCCC(=O)NC(c1ccccc1Cl)c1c(O)ccc2ccccc12 (stereo not drawn) the results were BAZ2B inh inconclusive, HP1b binding inh 13%, TDP1 block 2%, JMJD2A Tudor inh -14%, Six1-Eya2 inh -7 and CtBP-E1A inh 9.
Screening Cc1ccc(NC(=O)CN2C(=O)COc3ccc(S(=O)(=O)NC4CCCC4)cc32)c(Cl)c1 returned BAZ2B inh -2%, HP1b binding inh 4%, TDP1 block 9% and JMJD2A Tudor inh -28%.
For COc1ccc(C(=O)Nc2nc3n(n2)C(c2ccccc2)C=C(c2ccccc2)N3)cc1 (stereo not drawn) the results were BAZ2B inh 22µM*, HP1b binding inh 39%, TDP1 block 9% and JMJD2A Tudor inh 79µM*.
